Measurements taken from PubChem BioAssay (NCATS).
Records with an inconclusive call do not appear. A call without a number means that no potency is given here. Activity calls are given as the source filed them. Unless noted, the call rests on the fitted dose curve; in most records, active means well fitted curve in the direction sought with a large enough effect; inconclusive means small, poorly fitted or top-dose-only effect, or another doubt; inactive means no such curve, though single readings can be large; an effect the other way counts as inactive or inconclusive.

How the values were obtained:
[1] = qHTS to identify inhibitors of the type 1 interferon - major histocompatibility complex class I in skeletal muscle: primary screen against the NCATS LOPAC collection (AID 1347405);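 further: lytic HiBiT luminescence reporting HLA-B protein level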; further: potency means the concentration at half of the fitted maximal effect
Summary of the method: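 Immortalized human C25cl48 myoblasts with HiBiT knocked into endogenous HLA-B*08:01 were stimulated with 4.0 ng/ml IFN-beta and given compounds in a 7-point, 1:4.3 titration from 46 uM final; after 24 hrs, lytic HiBiT luminescence was read.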

[2] = qHTS for inhibitors of adenylyl cyclases using a fission yeast platform: a pilot screen against the NCATS LOPAC library (AID 1347410)
Summary of the method: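 Inhibition of GNAS-stimulated AC9 activity in S. pombe was inferred from derepression of a PKA-repressed fbp1-GFP reporter, measured as cytometric fluorescence after 18 h at 30C with compounds at up to 57 µM.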

[3] = Validation qHTS assay for inhibitors of Activation Induced Cytidine Deaminase (AID): UDG Counterscreen signal (AID 1347427)
Summary of the method: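 Counterscreen read of UDG activity (2 U/mL, 4/3x) in the FRET deamination format with AID (1 uM, 4/3x), DJC20/DJC23 substrates (250 nM, 4x), 4 h at room temperature. NaOH stop, fluorescence at 560 ex/665 em.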

[4] = target: Single-stranded DNA cytosine deaminase (Homo sapiens) (UniProt Q9GZX7); test: Validation qHTS assay for inhibitors of Activation Induced Cytidine Deaminase (AID): AID signal (AID 1347429)
Summary of the method: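 AID and UDG were combined and compounds added at final up to 114 uM, then DJC20/DJC23 FRET substrate was added for 4 hr at room temperature. NaOH was then added for 30 min before fluorescence was read at 540/590 nm.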

[5] = Primary qHTS for inhibitors of La Crosse Virus (LACV) - induced cell death in SH-SY5Y cells (AID 1508616);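 further: top concentration of the series differs between compounds; higher means more rescue of cells from virus-induced death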
Summary of the method: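 Luminescent ATP readout (ATPLite 1step, 5 min room temperature) measured rescue from LACV-induced death after 6 days of infection at 0.01 MOI; normalized to infected DMSO wells and uninfected DMSO wells.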

[6] = target: Calcium and integrin-binding protein 1 (Homo sapiens) (UniProt Q99828); test: Validation qHTS for Identification of Calcium Integrin Binding protein 1 (CIB1) Competitor (AID 1508618)
Summary of the method: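 In this qHTS validation, the LOPAC set (up to 114 uM) was tested for blocking CIB1 binding to a fluorescein-tagged alphaIIb peptide, with FP detection at 480/540 nm.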

[7] = target: Calcium and integrin-binding protein 1 (Homo sapiens) (UniProt Q99828); test: Primary qHTS for Identification of Calcium Integrin Binding Protein 1 (CIB1) Competitor (AID 1508620);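 further: GST tagged CIB1 binding a fluorescein labelled alphaIIb integrin peptide tracer; top concentration of the series differs between compounds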
Summary of the method: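 Fluorescence polarization competition: CIB1-GST (1 uM final) preincubated with compound 15 min at room temperature, then FITC-labeled alphaIIb peptide (100 nM final) added for another 15 min. Polarization read at Ex 480/Em 540.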

[8] = Primary qHTS for small molecule stabilizers of the endoplasmic reticulum resident proteome: Secreted ER Calcium Modulated Protein (SERCaMP) assay (AID 1508630)
Summary of the method: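 GLuc-SERCaMP-expressing SH-SY5Y cells, pretreated 16 h with compound, are challenged with thapsigargin to empty ER calcium stores; after 4 h, coelenterazine is added directly to the medium and luminescence is imaged.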

[9] = qHTS to identify inhibitors of the type 1 interferon - major histocompatibility complex class I in skeletal muscle: primary screen against the NCATS Pharmaceutical Collection (AID 1347407);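 further: luminescence of HiBiT knocked into endogenous HLA-B as interferon-induced MHC class I level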
Summary of the method: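 A qHTS format is used: 8-point, 1:5 compound series with 46 uM top final concentration, applied alongside 4 ng/ml IFN-beta to HLA-B*08:01-HiBiT knock-in myoblasts. Luminescence is measured after 24 h treatment.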

[10] = target: Protein phosphatase 1D (Homo sapiens) (UniProt O15297); test: RapidFire Mass Spectrometry qHTS Assay for Modulators of WT P53-Induced Phosphatase 1 (WIP1) (AID 1347424);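 further: amount of dephosphorylated VEPPL-S-QETFS peptide product formed by WIP1; series mostly up to about 63 µM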
Summary of the method: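 WIP1 (10 nM final) was preincubated 1 h at room temperature with compounds in Tris-HCl pH 7.5, 30 mM MgCl2, TCEP, EGTA, BSA; 2 uM VEPPL-pS-QETFS phosphopeptide was added for 5 min, quenched with formic acid, and dephosphorylated product quantified by RapidFire MS.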

[11] = target: Protein phosphatase 1D (Homo sapiens) (UniProt O15297); test: Rhodamine-PBP qHTS Assay for Modulators of WT P53-Induced Phosphatase 1 (WIP1) (AID 1347425)
Summary of the method: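 Steps: enzyme with Rh-PBP sensor and compounds, room-temperature incubation of 1 hr, baseline read, addition of VEPPL-pS-QETFS (10 uM final), kinetic fluorescence reads at 525/598 nm. Activity equals final minus baseline signal.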

[12] = A High-Content qHTS Against Drug Library for the Identification of Small Molecules that Inhibit DYT1 Early Onset Primary Dystonia-Associated Cell Pathology (AID 1645839; calls by dose curve; further: series mostly up to about 46 µM)
Summary of the method: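 Readout: %pathology, the punctate EGFP-TorsinA distribution from imaging, as the primary channel and cell count as the toxicity counterscreen. HEK293 Flp-In cells expressing delE TorsinA were induced with tetracycline and treated with compound for 48 h.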

[13] = target: Cytochrome P450 2D6 (Homo sapiens) (UniProt P10635); test: Cytochrome P450 family 2 subfamily D member 6 (CYP2D6) small molecule antagonists: luciferase biochemical (cell-free) qHTS assay (AID 1645840; active means well fitted curve in the direction sought with a large enough effect in the repeat runs; an effect the other way counts as inactive or inconclusive; further: nearly all actives have a fitted effect of over 55% in size; further: potency means the concentration at half of the fitted maximal effect)
Summary of the method: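 P450-Glo luminescent screen: recombinant CYP2D6 enzyme–proluciferin substrate mix preincubated with compound 10 min at room temperature, then NADPH regeneration added for 1 h at room temperature. Detection reagent added for 20 min; luciferin light read as relative luminescence units.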

[14] = Counterscreen qHTS for small molecule stabilizers of the endoplasmic reticulum resident proteome: GLuc-NoTag assay (AID 1508627);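 further: SH-SY5Y cells given compound then 100 nM thapsigargin to empty ER calcium; series mostly up to about 76 µM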
Summary of the method: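 SH-SY5Y cells stably expressing constitutively secreted GLuc (no SERCaMP tag) were pre-incubated 5 h, treated with compound for 19 h, then 100 nM thapsigargin for 4 h at 37C; medium GLuc read by coelenterazine luminescence.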

[15] = Confirmatory qHTS for small molecule stabilizers of the endoplasmic reticulum resident proteome: Secreted ER Calcium Modulated Protein (SERCaMP) assay (AID 1508628);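 further: SH-SY5Y cells given compound 16 h then thapsigargin 100 nM for 4 h; series mostly up to about 76 µM; nearly all actives have a fitted effect of over 40% in size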
Summary of the method: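 We seeded SH-SY5Y-GLuc-SERCaMP cells, added compounds (three concentrations in the primary run, eleven up to 76.6 uM in confirmation), incubated 16 h, depleted ER calcium with thapsigargin, and read luciferase 4 h later.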

[16] = Redox Reaction Profiling qHTS: Assay Interference Panel against the NCATS CANVASS Library (AID 1347401)
Summary of the method: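 Resazurin (5 uM) conversion to resorufin measured with 200 uM DTT in 50 mM HEPES pH 7.3, 50 mM NaCl. Compounds tested in 11-point qHTS series. Fluorescence (ex 525/em 598 nm) read before and after 15 min dark incubation.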

[17] = target: Calcium and integrin-binding protein 1 (Homo sapiens) (UniProt Q99828); test: Confirmatory qHTS for Identification of Calcium Integrin Binding Protein 1 (CIB1) Competitor (AID 1508617); further: potency means the concentration at half of the fitted maximal effect; nearly all actives have a fitted effect of over 65% in size
Summary of the method: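 Binding competition between test compounds and fluorescent alphaIIb peptide for 1 uM CIB1-GST is monitored by FP at 480/540 nm. Final compound range is up to 114 uM; unlabeled peptide serves as reference competitor.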

[18] = qHTS to identify inhibitors of the type 1 interferon - major histocompatibility complex class I in skeletal muscle: primary screen against the NCATS Mechanism Interrogation Plate v5.0 (MIPE) Libary (AID 1347411); further: nearly all actives have a fitted effect of over 65% in size
Summary of the method: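 Immortalized human C25cl48 myoblasts with HiBit knocked into endogenous HLA-B*08:01 were stimulated with 4.0 ng/ml IFN-beta and exposed to compounds (11-point 1:3 titration, top 46 uM final) for 24 hrs at 37 C; HiBiT lytic luminescence measured.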

Protein phosphatase 1D (Homo sapiens), sequence (O15297 whole entry, looked up): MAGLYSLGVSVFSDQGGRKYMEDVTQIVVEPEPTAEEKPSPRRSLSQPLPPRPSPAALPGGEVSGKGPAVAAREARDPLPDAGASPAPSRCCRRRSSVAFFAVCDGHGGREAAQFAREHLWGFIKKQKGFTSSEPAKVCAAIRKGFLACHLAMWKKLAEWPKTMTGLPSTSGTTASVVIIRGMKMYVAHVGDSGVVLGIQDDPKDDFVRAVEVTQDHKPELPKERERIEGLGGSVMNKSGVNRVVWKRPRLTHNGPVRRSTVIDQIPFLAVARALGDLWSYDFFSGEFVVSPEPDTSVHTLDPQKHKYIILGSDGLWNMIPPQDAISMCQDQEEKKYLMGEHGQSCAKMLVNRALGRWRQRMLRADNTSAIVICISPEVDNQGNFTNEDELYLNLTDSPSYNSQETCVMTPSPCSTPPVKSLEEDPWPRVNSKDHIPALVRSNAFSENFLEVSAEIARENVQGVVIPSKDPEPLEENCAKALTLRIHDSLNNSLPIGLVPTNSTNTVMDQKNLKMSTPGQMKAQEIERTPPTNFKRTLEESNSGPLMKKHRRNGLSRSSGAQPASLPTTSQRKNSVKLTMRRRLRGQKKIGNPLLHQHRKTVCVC
Single-stranded DNA cytosine deaminase (Homo sapiens), sequence (Q9GZX7 whole entry, looked up): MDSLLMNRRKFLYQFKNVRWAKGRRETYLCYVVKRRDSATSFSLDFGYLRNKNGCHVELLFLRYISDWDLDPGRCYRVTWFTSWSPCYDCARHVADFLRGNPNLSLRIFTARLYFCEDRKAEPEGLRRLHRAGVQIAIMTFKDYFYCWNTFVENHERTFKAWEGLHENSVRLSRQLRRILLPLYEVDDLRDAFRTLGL
Calcium and integrin-binding protein 1 (Homo sapiens), sequence (Q99828 whole entry, looked up): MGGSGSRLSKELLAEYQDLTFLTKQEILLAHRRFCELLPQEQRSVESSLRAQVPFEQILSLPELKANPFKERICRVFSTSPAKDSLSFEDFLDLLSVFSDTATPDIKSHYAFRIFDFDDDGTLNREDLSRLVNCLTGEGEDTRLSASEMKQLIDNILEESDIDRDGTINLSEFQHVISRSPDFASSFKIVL
Cytochrome P450 2D6 (Homo sapiens), sequence (P10635 whole entry, looked up): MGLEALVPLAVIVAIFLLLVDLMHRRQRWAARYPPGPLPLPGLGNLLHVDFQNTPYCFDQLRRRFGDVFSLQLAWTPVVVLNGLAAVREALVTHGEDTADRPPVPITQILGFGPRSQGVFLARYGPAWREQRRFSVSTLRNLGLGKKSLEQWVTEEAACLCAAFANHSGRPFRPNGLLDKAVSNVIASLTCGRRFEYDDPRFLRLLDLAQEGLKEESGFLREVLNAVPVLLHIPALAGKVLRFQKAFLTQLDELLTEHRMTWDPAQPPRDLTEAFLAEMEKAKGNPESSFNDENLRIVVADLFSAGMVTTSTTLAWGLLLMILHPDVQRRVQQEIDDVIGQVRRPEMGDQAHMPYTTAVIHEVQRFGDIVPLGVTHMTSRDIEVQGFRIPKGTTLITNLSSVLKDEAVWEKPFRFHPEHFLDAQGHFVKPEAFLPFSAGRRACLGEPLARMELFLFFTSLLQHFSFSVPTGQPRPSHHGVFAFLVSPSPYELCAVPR

Row | SMILES | Potency [1] | outcome [2] | outcome [3] | Potency [4] | outcome [5] | outcome [6] | Potency [7] | Potency [8] | Potency [9] | outcome [10] | outcome [11] | Potency [12] | Potency [13] | Potency [14] | Potency [15] | Potency [16] | Potency [17] | Potency [18]
1 | COc1cccc(-c2cc(=O)c3ccccc3o2)c1N | inactive | inactive | inactive | inactive | inactive | inactive | inactive | inactive |  |  |  |  |  |  |  |  |  | 
2 | CC(C)NCC(O)COc1cccc2[nH]ccc12 (stereo not drawn) | inactive | inactive | inactive | inactive | inactive | inactive | inactive |  | inactive | inactive | inactive | inactive |  |  |  |  |  | 
3 | O=C(O)c1cc(-c2ccccc2)nc2ccccc12 |  |  |  |  | inactive |  |  | inactive | inactive | inactive | inactive | inactive | inactive |  |  |  |  | 
4 | CC[C@]1(O)C[C@@H]2CN(CCc3c([nH]c4ccccc34)[C@@](C(=O)OC)(c3cc4c(cc3OC)N(C)[C@H]3[C@@](O)(C(=O)OC)[C@H](OC(C)=O)[C@]5(CC)C=CCN6CC[C@]43[C@@H]65)C2)C1 |  |  |  |  | inactive |  | inactive | inactive | inactive | inactive | inactive | inactive |  |  |  |  |  | 
5 | CCCCC1C(=O)N(c2ccccc2)N(c2ccccc2)C1=O | 15.8 µM (active) | inactive | inactive | inactive | inactive |  |  | inactive |  |  |  | inactive | inactive |  |  |  |  | 
6 | Clc1ccc(Cn2c(CN3CCCC3)nc3ccccc32)cc1 | inactive | inactive | inactive | inactive | inactive | inactive | inactive | inactive | inactive | inactive | inactive | inactive | 0.309 µM (active) |  |  |  |  | 
7 | CC(=O)c1ccc(S(=O)(=O)NC(=O)NC2CCCCC2)cc1 | inactive | inactive | inactive | inactive | inactive | inactive | inactive | inactive | inactive | inactive | inactive | inactive | inactive |  |  |  |  | 
8 | CC(=O)CCCCn1c(=O)c2c(ncn2C)n(C)c1=O | inactive | inactive | inactive | inactive | inactive |  |  | inactive | inactive | inactive | inactive | inactive | inactive |  |  |  |  | 
9 | CCN(CC)CCOC(=O)c1ccc(N)cc1 | inactive | inactive | inactive | inactive | inactive | inactive | inactive | inactive | inactive | inactive | inactive | inactive |  | inactive | inactive |  |  | 
10 | O=c1cc(-c2ccccc2)oc2cc(O)c(O)c(O)c12 |  |  |  |  |  |  |  | inactive |  |  |  |  |  |  |  | inactive | 39.8 µM (active) | 
11 | CCN1CCC[C@H]1CNC(=O)c1cc(S(N)(=O)=O)ccc1OC | inactive | inactive | inactive | inactive | inactive | inactive | inactive | inactive | inactive | inactive | inactive | inactive | inactive |  |  |  |  | 
12 | C[N+](C)(C)CCCCCC[N+](C)(C)C | inactive | inactive | inactive | inactive | inactive | inactive | inactive | inactive | inactive | inactive | inactive | inactive | inactive |  |  |  |  | 
13 | CC(=O)N[C@@H](CS)C(=O)O | inactive | inactive | inactive | inactive | inactive | inactive | inactive | inactive | inactive | inactive | inactive | inactive | inactive |  |  |  |  | 
14 | CC(=O)O[C@]1(C(C)=O)CC[C@H]2[C@@H]3C=C(Cl)C4=CC(=O)[C@@H]5C[C@@H]5[C@]4(C)[C@H]3CC[C@@]21C | inactive | inactive | inactive | inactive | inactive | inactive | inactive | inactive | inactive |  | inactive | inactive | inactive |  |  |  |  | inactive
15 | C[N+](C)(C)CC(=O)O |  |  |  |  | inactive |  |  |  | inactive | inactive | inactive | inactive | inactive |  |  |  |  | 
